Laboratory results from PubChem BioAssay (Tox21).
Inconclusive results are not listed. Activity calls are given as the source filed them. Unless noted, the call rests on the fitted dose curve; in most records, active means well fitted curve in the direction sought with a large enough effect in the repeat runs; inconclusive means weak or mixed curves; inactive means no such curve, though single readings can be large; an effect the other way counts as inactive or inconclusive.

Tests used:
[1] = target: Aryl hydrocarbon receptor (Homo sapiens) (UniProt P35869); assay: qHTS assay to identify small molecule that activate the aryl hydrocarbon receptor (AhR) signaling pathway (AID 743085);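 further: HG2L7.5c1 human HepG2 liver cells with stably integrated DRE-driven firefly reporter; series mostly up to about 70 µM; nearly all actives have a fitted effect of over 15% in size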
Aryl hydrocarbon receptor (Homo sapiens), sequence (P35869 whole entry, looked up): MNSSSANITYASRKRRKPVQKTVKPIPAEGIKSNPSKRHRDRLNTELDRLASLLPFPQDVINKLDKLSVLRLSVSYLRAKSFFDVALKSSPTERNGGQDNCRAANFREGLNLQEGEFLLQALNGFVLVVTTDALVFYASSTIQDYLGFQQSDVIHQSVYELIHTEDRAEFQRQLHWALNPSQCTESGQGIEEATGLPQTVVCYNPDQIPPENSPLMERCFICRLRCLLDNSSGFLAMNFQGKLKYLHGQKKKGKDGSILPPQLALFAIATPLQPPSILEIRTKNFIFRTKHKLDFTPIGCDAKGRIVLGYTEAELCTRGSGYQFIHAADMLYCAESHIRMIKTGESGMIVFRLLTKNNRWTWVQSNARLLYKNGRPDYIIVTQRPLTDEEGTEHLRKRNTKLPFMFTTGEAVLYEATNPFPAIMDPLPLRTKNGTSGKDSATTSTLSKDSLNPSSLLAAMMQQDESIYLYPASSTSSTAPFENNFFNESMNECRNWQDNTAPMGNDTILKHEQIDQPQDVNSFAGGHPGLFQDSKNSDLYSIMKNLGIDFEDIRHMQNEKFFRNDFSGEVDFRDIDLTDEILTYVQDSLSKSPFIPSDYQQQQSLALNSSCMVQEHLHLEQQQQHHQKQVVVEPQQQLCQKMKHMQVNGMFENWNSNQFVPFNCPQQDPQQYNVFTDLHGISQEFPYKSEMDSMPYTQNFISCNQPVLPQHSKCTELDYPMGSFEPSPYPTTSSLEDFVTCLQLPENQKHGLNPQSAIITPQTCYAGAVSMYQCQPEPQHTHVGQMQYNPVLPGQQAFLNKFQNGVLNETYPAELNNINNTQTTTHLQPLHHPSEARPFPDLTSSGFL
Outline: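 Compounds were tested in HepG2 hepatocellular carcinoma cells harbouring a stably integrated luciferase gene under control of 20 DREs. Increased reporter signal after 24 h treatment at 37C was taken as AhR activation.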

[2] = qHTS assay to identify small molecule that activate the aryl hydrocarbon receptor (AhR) signaling pathway - cell viability counter screen (AID 743086);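 further: HepG2 liver cells carrying the AhR DRE luciferase reporter; series mostly up to about 70 µM; nearly all actives have a fitted effect of over 45% in size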
Outline: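 HepG2-AhR-luc (HG2L7.5c1) cells, 4000/well, treated 24 h at 37 C with compound; viability measured as CellTiter-Fluor fluorescence after 30 min in the same wells as the luciferase read.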

[3] = target: Peroxisome proliferator-activated receptor gamma (Homo sapiens) (UniProt P37231); assay: qHTS assay to identify small molecule agonists of the peroxisome proliferator-activated receptor gamma (PPARg) signaling pathway (AID 743094; active means well fitted activation curve with a large enough effect in the signal ratio in the repeat runs, not every such curve was filed as active; the % refers to the signal ratio; further: potency means the concentration at half of the fitted maximal effect)
Peroxisome proliferator-activated receptor gamma (Homo sapiens), sequence (P37231 whole entry, looked up): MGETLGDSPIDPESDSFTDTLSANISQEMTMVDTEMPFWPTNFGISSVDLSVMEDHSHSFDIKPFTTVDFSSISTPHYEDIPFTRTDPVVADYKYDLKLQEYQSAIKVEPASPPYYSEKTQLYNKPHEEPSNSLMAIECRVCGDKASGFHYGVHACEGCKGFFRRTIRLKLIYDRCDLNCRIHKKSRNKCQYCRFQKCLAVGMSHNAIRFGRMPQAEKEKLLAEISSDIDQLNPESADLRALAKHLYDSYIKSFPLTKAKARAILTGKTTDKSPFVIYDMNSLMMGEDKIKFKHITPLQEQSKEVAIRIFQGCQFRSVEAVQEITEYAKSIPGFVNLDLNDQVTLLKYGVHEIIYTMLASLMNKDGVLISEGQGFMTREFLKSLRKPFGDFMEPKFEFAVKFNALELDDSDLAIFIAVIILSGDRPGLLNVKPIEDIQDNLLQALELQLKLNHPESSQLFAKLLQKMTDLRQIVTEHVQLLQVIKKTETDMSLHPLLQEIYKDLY
Outline: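 Beta-lactamase FRET fluorescence was the read-out after a 1 h room-temperature substrate step, following 17 h compound treatment at 37C of HEK293H cells expressing a UAS-driven bla reporter responsive to PPARg.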

[4] = qHTS assay to identify small molecule antagonists of the peroxisome proliferator-activated receptor gamma (PPARg) signaling pathway - cell viability counter screen (AID 743194); conditions: Potency: co-treated with 50 nM rosiglitazone unless noted; further: nearly all actives have a fitted effect of over 55% in size
Outline: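 Cytotoxicity counter screen in PPARg-bla HEK293H cells, same wells as reporter assay. Compounds plus 50 nM rosiglitazone (final) for 17 h at 37 C, then viability read by CellTiter-Glo luminescence.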

[5] = qHTS assay for small molecule agonists of the antioxidant response element (ARE) signaling pathway - cell viability counter screen (AID 743203; calls by dose curve; further: nearly all actives have a fitted effect of over 55% in size)
Outline: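 HepG2 cells carrying ARE-driven beta-lactamase; 2,000 cells/well; 5 hrs plating; compound pinned from DMSO; 16 hrs 37C/5% CO2; CellTiter-Glo added; 30 min RT; luminescence.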

[6] = qHTS assay for small molecule activators of the heat shock response signaling pathway - cell viability counter screen (AID 743209); further: nearly all actives have a fitted effect of over 50% in size
Outline: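 Luminescence from CellTiter-Glo, added after the beta-lactamase FRET read, gave the viability signal. Cells were HSE-bla HeLa treated with DMSO-dissolved compounds for 5 h at 37 C following overnight plating.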

[7] = qHTS assay to identify small molecule agonists of the peroxisome proliferator-activated receptor delta (PPARd) signaling pathway - cell viability counter screen (AID 743211); further: nearly all actives have a fitted effect of over 55% in size
Outline: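 Counter screen for cytotoxicity run in parallel with the PPARd reporter screen. Beta-lactamase reporter HEK293H cells exposed to compounds 17 h; ATP-based CellTiter-Glo luminescence quantified viability.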

[8] = target: Peroxisome proliferator-activated receptor delta (Homo sapiens) (UniProt Q03181); assay: qHTS assay to identify small molecule agonists of the peroxisome proliferator-activated receptor delta (PPARd) signaling pathway (AID 743212; calls by dose curve)
Peroxisome proliferator-activated receptor delta (Homo sapiens), sequence (Q03181 whole entry, looked up): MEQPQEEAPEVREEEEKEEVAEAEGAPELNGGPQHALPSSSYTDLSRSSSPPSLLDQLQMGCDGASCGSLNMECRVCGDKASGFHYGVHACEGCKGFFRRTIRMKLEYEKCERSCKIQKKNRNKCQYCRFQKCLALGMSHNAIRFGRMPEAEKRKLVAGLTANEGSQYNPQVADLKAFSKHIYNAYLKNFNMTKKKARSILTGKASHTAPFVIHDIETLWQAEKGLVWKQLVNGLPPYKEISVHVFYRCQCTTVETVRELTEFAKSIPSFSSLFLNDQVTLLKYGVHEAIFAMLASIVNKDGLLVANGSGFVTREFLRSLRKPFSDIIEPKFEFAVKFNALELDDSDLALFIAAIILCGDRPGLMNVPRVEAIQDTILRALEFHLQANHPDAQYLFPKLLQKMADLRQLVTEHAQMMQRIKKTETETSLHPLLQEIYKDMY
Outline: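 Quantitative high-throughput agonist screen in a HEK293H beta-lactamase reporter line under UAS control. Compounds in DMSO, at 37 C. Fluorescence read after 2 h with FRET substrate at room temperature.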

[9] = qHTS assay to identify small molecule antagonists of the peroxisome proliferator-activated receptor delta (PPARd) signaling pathway - cell viability counter screen (AID 743213); further: nearly all actives have a fitted effect of over 50% in size
Outline: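 HEK293H PPARd UAS-bla cells, 5 h pre-incubation, compound + L165041 300 nM final, 17 h 37 C; B/G FRET substrate 2 h RT; then CellTiter-Glo 30 min RT, luminescence.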

[10] = target: Bile acid receptor (Homo sapiens) (UniProt Q96RI1); assay: qHTS assay to identify small molecule antagonists of the farnesoid-X-receptor (FXR) signaling pathway (AID 743217; active means well fitted inhibition curve with a large enough effect in the signal ratio in the repeat runs, not every such curve was filed as active; the % refers to the signal ratio)
Bile acid receptor (Homo sapiens), sequence (Q96RI1 whole entry, looked up): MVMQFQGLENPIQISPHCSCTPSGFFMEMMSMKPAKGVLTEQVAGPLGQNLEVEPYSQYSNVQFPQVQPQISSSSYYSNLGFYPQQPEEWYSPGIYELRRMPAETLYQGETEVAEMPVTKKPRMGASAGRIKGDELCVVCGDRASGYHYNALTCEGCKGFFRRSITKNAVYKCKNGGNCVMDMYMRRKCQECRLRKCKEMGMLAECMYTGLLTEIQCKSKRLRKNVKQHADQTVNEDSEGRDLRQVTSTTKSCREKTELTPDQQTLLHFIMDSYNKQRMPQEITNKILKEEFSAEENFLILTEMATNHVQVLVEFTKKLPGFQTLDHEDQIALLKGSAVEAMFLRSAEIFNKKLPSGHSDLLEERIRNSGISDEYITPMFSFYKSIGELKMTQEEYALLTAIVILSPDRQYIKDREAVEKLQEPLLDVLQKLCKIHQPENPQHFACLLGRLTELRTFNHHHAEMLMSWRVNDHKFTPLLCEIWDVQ
Outline: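 HEK 293T FXR-UAS-bla, 5000 cells/well; compound + CDCA 50 uM final; 16 h, 37 °C; B/G FRET substrate 2 h RT; fluorescence.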

[11] = qHTS assay to identify small molecule agonists of the farnesoid-X-receptor (FXR) signaling pathway - cell viability counter screen (AID 743218); further: nearly all actives have a fitted effect of over 45% in size
Outline: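 HEK 293T FXR-bla cells; 5 h pre-incubation, 16 h compound exposure at 37 C; LiveBLAzer substrate 2 h RT, then CellTiter-Glo 30 min RT, luminescence.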

[12] = target: Bile acid receptor (Homo sapiens) (UniProt Q96RI1); assay: qHTS assay to identify small molecule agonists of the farnesoid-X-receptor (FXR) signaling pathway (AID 743220; active means well fitted activation curve with a large enough effect in the signal ratio in the repeat runs, not every such curve was filed as active; the % refers to the signal ratio)
Outline: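 Beta-lactamase reporter under UAS control in GeneBLAzer FXR HEK 293T cells (5000/well) measured with LiveBLAzer FRET substrate after 2 h at room temperature. Compound exposure lasted 16 h at 37C.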

[13] = qHTS assay to identify small molecule antagonists of the farnesoid-X-receptor (FXR) signaling pathway - cell viability counter screen (AID 743221; active means well fitted cell-killing curve with a large enough effect in the repeat runs, not every such curve was filed as active; further: nearly all actives have a fitted effect of over 50% in size)
Outline: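 Multiplexed counter screen: viability of FXR-bla HEK 293T cells under agonist stimulation by chenodeoxycholic acid (50 uM, final) and test compound for 16 h at 37 C, measured by CellTiter-Glo luminescence in the reporter wells.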

[14] = qHTS assay for small molecule activators of the heat shock response signaling pathway (AID 743210; active means well fitted activation curve with a large enough effect in the signal ratio in the repeat runs, with a control signal flat, not every such curve was filed as active; the % refers to the signal ratio; further: potency means the concentration at half of the fitted maximal effect;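 on activation: HeLa cells with beta-lactamase reporter driven by heat shock elements; series mostly up to about 63 µM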)
Outline: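 Quantitative high-throughput format using an engineered HeLa line in which heat shock response elements drive beta-lactamase; after 5 h with compound, cells received a B/G FRET substrate and fluorescence was read.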

[15] = target: Peroxisome proliferator-activated receptor delta (Homo sapiens) (UniProt Q03181); assay: qHTS assay to identify small molecule antagonists of the peroxisome proliferator-activated receptor delta (PPARd) signaling pathway (AID 743215; active means well fitted inhibition curve with a large enough effect in the signal ratio in the repeat runs, not every such curve was filed as active; the % refers to the signal ratio;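 further: cells stimulated with agonist L165041 at 300 nM final during compound exposure; series mostly up to about 62 µM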)
Outline: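 Read-out is beta-lactamase FRET fluorescence, measured 2 h after substrate addition at room temperature. Beforehand, UAS-bla HEK293H cells carrying the PPARd reporter were exposed to compounds with L165041 at 300 nM final for 17 h at 37 C.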

[16] = target: Vitamin D3 receptor (Homo sapiens) (UniProt P11473); assay: qHTS assay to identify small molecule agonists of the vitamin D receptor (VDR) signaling pathway (AID 743222; calls by dose curve)
Vitamin D3 receptor (Homo sapiens), sequence (P11473 whole entry, looked up): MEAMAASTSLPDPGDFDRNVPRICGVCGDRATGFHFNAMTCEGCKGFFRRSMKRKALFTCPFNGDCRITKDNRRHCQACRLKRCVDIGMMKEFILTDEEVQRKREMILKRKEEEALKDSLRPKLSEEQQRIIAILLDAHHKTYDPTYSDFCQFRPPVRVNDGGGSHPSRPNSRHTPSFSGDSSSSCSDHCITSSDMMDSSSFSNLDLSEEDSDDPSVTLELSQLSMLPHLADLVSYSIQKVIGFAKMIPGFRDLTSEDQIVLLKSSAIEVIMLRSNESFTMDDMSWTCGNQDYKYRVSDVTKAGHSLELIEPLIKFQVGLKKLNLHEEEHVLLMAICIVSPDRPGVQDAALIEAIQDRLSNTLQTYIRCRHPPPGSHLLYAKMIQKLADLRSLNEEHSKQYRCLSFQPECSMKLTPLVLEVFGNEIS
Outline: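 VDR-bla cells, 2,000/well; 4 h preincubation 37C; cpd (DMSO) 16 h; LiveBLAzer B/G substrate 2 h RT; fluorescence intensity read.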

[17] = target: Vitamin D3 receptor (Homo sapiens) (UniProt P11473); assay: qHTS assay to identify small molecule antagonists of the vitamin D receptor (VDR) signaling pathway (AID 743223; active means well fitted inhibition curve with a large enough effect in the signal ratio in the repeat runs, not every such curve was filed as active; the % refers to the signal ratio)
Outline: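 Cells carrying a VDR-driven beta-lactamase reporter (VDR-bla) were co-treated with compound and 3 nM final 1alpha,25-dihydroxyvitamin D3 for 16 h at 37C; reporter activity was measured as FRET substrate fluorescence after 2 h at room temperature.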

[18] = qHTS assay to identify small molecule agonists of the vitamin D receptor (VDR) signaling pathway - cell viability counter screen (AID 743224); further: nearly all actives have a fitted effect of over 50% in size; further: potency means the concentration at half of the fitted maximal effect
Outline: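 Luminescence from CellTiter-Glo, read after 30 min at room temperature, reports viability of VDR-bla cells treated with compounds for 16 h at 37C in the wells used for the beta-lactamase FRET read.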

[19] = target: Peroxisome proliferator-activated receptor gamma (Homo sapiens) (UniProt P37231); assay: qHTS assay to identify small molecule antagonists of the peroxisome proliferator-activated receptor gamma (PPARg) signaling pathway (AID 743191; calls by dose curve; further: series mostly up to about 63 µM; nearly all actives have a fitted effect of over 30% in size)
Outline: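 GeneBLAzer PPARg UAS-bla HEK293H cells, 5 h post-plating, exposed to compounds 17 h at 37C. LiveBLAzer B/G FRET substrate added for 1 h at room temperature; beta-lactamase reporter read by fluorescence intensity.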

[20] = qHTS assay for small molecule agonists of the antioxidant response element (ARE) signaling pathway (AID 743202; active means well fitted activation curve with a large enough effect in the signal ratio in the repeat runs, not every such curve was filed as active; the % refers to the signal ratio)
Outline: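 Agonist mode reporter screen: HepG2 cells with ARE-controlled beta-lactamase are incubated with test compounds for 16 h at 37 C, and beta-lactamase activity is measured as fluorescence of cleaved B/G FRET substrate.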

Measured: Potency

CCN(CC)CCc1c[nH]c2ccccc12
not listed: [14] | [15] | [16] | [17] | [18] | [19] | [20]
inactive: all other assays above

ClC1(Cl)C2(Cl)C3(Cl)C4(Cl)C(Cl)(Cl)C5(Cl)C3(Cl)C1(Cl)C5(Cl)C24Cl (stereo not drawn)
not listed: [7] | [10] | [11] | [19] | [20]
inactive: all other assays above

O=[N+]([O-])c1ccc(CCl)cc1
not listed: [10] | [11] | [12] | [19] | [20]
inactive: all other assays above

Oc1ccc(Cl)c(Cl)c1
not listed: [4] | [10] | [12] | [14] | [17] | [19] | [20]
inactive: all other assays above

Cc1c([N+](=O)[O-])c(C)c([N+](=O)[O-])c(C(C)(C)C)c1[N+](=O)[O-]
not listed: [4] | [10] | [11] | [12] | [13] | [14]
inactive: all other assays above

CCCCC(CC)COC(=O)OOC(C)(C)C (stereo not drawn)
inactive: [1] | [2] | [3] | [20] | [5] | [8] | [9] | [15] | [13] | [16] | [18]

CC(C)N(C(=O)SC/C(Cl)=C/Cl)C(C)C
not listed: [18] | [19]
inactive: all other assays above

ClC1=C(Cl)[C@]2(Cl)[C@@H]3[C@H]4C[C@H]([C@@H]5O[C@H]45)[C@@H]3[C@@]1(Cl)C2(Cl)Cl
active: [14] 51.8 µM | [18] 43.6 µM
inactive: [1] | [2] | [3] | [4] | [5] | [6] | [11] | [13] | [17]

N#Cc1ccc(N(CC(N)=O)CC(F)(F)F)cc1C(F)(F)F
active: [3] 0.692 µM
not listed: [4] | [19]
inactive: all other assays above
